Screens: PubChem, National Center for Advancing Translational Sciences (NCATS)
TDP1 block – blocks human tyrosyl-DNA phosphodiesterase 1 | AID 485290 | Potency, µM (doses to about 130 µM), without a hit: at the highest dose activity change, negative = inhibition, actives largely listed as inhibitors | recombinant TDP1, AlphaScreen DNA substrate cleavage | 350,000 tested, 0.28% active; also: potency is read from the fitted curve at half-maximal effect; % is scaled to controls: 0 for no effect and ±100 for the full control effect; nearly all actives have a fitted effect of over 40% in size
Target sequence (Q9NUW8 whole entry, looked up): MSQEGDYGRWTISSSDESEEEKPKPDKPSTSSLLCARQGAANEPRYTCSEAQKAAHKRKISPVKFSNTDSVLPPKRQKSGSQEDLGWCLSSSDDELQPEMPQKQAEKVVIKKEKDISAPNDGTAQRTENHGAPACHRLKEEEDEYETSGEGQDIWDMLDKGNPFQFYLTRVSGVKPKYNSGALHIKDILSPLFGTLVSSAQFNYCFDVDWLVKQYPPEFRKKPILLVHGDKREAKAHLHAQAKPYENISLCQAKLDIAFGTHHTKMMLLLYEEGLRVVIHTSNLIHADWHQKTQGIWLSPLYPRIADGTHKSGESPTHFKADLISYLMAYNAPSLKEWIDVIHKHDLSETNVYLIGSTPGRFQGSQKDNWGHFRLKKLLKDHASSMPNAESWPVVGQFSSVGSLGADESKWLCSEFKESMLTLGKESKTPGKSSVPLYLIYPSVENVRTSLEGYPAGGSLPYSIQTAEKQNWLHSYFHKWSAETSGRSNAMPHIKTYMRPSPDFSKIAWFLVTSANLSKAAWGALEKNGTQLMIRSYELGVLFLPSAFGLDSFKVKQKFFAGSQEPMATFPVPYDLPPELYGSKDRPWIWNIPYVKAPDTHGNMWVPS
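Enzyme-compound mixtures sat 15 min at room temperature, followed by a 5 min reaction with 15 nM final substrate and 10 min with AlphaScreen beads. Recombinant human Tdp1 was used at 1 nM final.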
HepG2 tox – HepG2 cytotoxicity, counter-screen for TGF-b inhibitors; HepG2 CAGA-GFP viability, ATP luminescence, 18 h; Potency, µM (series often up to 46.1 µM), inactives show at the highest dose activity change, negative = cytotoxicity, actives largely listed as cytotoxic; 410,000 tested, 0.76% active; also: potency is read from the fitted curve at half-maximal effect
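HepG2 CAGA-GFP cells (1000/well, DMEM with 1% FBS) received compound, then TGF-beta at 500 pg/mL final, and were incubated 18 hours at 37 degrees C. Viability was read by CellTiter-Glo luminescence. Media-only wells were set as complete cell-killing and DMSO as no toxicity.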
IL1B secr inh – blocks inflammasome-driven IL-1 beta release; THP-1 LPS/ATP IL-1B secretion, AlphaLISA, 16 h; hits give low values; activity change, % at 57.5 µM; 360,000 tested, 4.7% active; AID 743279; in the data active = activity change below about -50%; inconclusive = mostly about -30% to -49%; also: % is scaled to controls: 0 for no effect and ±100 for the full control effect
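THP-1 cells pretreated 1 hr with compounds (up to 57.5 uM final), then stimulated with LPS (250 ng/mL final) plus ATP (1.25 mM final); secreted IL-1B measured by AlphaLISA after 16 hr, decreased signal indicating inhibition.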
TGFb SMAD3 inh – blocks TGF-b signaling; 410,000 tested, 1.2% active; HepG2 CAGA-GFP TGF-b/SMAD3 reporter, GFP fluorescence, 18 h; TGF-beta stimulated, 500 pg/mL final; AID 588855; Potency, µM (series often up to 46.1 µM), for inactives: top-dose activity, negative = inhibition, usual class: inhibitors; also: potency is read from the fitted curve at half-maximal effect; % is scaled to controls: 0 for no effect and ±100 for the full control effect; nearly all actives have a fitted effect of over 65% in size
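Inhibition was scored as loss of TGF-beta-induced (500 pg/mL final, 18 hours, 37 degrees C) GFP in HEPG2 cells carrying a CAGA-GFP reporter, in DMEM with 1% FBS. Well GFP was summed per cell; Activity was normalised to unstimulated and stimulated DMSO wells, then concentration-response fitting.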
TDP1 cell CPT – growth inhibition of DT40 Tdp1-/-;hTDP1 cells with camptothecin (screen for TDP1 inhibitors). 420,000 tested, 12% active. chicken DT40 Tdp1-/-;hTDP1 cells + 20 nM CPT, ATP luminescence, 48 h. Potency, µM (titrated, usually from 46.2 µM), for the others: at the highest dose activity change, negative = growth inhibition, hits mostly inhibitors; also: potency is read from the fitted curve at half-maximal effect; % is scaled to controls: 0 for no effect and ±100 for the full control effect; nearly all actives have a fitted effect of over 55% in size
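Chicken DT40 Tdp1-/- cells stably complemented with human TDP1 were seeded at 400 cells/well in medium containing 20 nM camptothecin, exposed to pin-transferred compounds, and grown at 37 °C for at least 48 hr. Viability was read as ATP luminescence.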
DT40 TDP1 no CPT – qHTS for Inhibitors of human tyrosyl-DNA phosphodiesterase 1 (TDP1): qHTS in cells in absence of CPT | DT40 Tdp1-/- hTDP1 cells, no CPT, ATP luminescence, 48 h | Potency, µM (titrated, usually from 46.2 µM), inactives show at the top dose activity change, negative = growth inhibition, most hits filed as inhibitors | 420,000 tested, 15% active | AID 686978, 2013; also: potency is read from the fitted curve at half-maximal effect; % is scaled to controls: 0 for no effect and ±100 for the full control effect; nearly all actives have a fitted effect of over 55% in size
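DT40 Tdp1-/-;hTDP1 cells, no CPT (DMSO vehicle only), 400 cells/well; compounds pin-transferred; ≥48 hr, 37 °C; CellTiter-Glo 30 min RT dark, luminescence read.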
* marks the source's active call; other numbers are inactive results; ? = inconclusive; · = no result given; [ ] = remark or other dose. Hits are enriched below; roughly 19% of the tested compounds scored in any of these assays. Unless noted, calls follow the shape of the dose curve; as a rule, active = well fitted curve in the direction sought with a large enough effect; inconclusive = small, poorly fitted or top-dose-only effect, or another doubt; inactive = no such curve, though single readings can be large; an effect the other way counts as inactive or inconclusive.

SMILES | TDP1 block | HepG2 tox | IL1B secr inh | TGFb SMAD3 inh | TDP1 cell CPT | DT40 TDP1 no CPT
S=C(NCCc1ccccc1)Nc1nccs1 | 0% | -4% | 17 | -4% | ? | 15µM*
Cc1oc(-c2cccc(Cl)c2)nc1CN1CCCC(C(=O)NCc2ccc(Cl)cc2)C1 (centres undefined) | -1% | -7% | · | ? | 8.2µM* | 7.3µM*
CC(C)NC(=O)C1(C)CN(S(C)(=O)=O)CC(=O)N1C1CCN(Cc2ccccc2)CC1 (centres undefined) | · | · | 31 | · | -3% | 5%
S=C(NC1CCCCC1)N1CCOCCOCCN(C(=S)NC2CCCCC2)CCOCCOCC1 | · | -13% | -9 | ? | ? | ?
COc1ccc(-n2nc(C(=O)NCC(=O)Nc3ccc(F)cc3)c3ccccc3c2=O)cc1 | 1% | -22% | 20 | -1% | -2% | ?
COc1ccc(C2=NOC(Cn3nc(C(=O)NCc4ccc(OC(F)(F)F)cc4)cc3-c3ccccc3)C2)cc1 (centres undefined) | -3% | -6% | ? | -27% | ? | ?
CN1C2C=C3C(C#N)=C(N)C(C#N)(C#N)[C@@H](c4cccc(F)c4)[C@@H]3C1CC2 (some centres undefined) | 9% | -7% | -1 | 6% | ? | ?
O=C(CCC(=O)N1CCSc2ccccc21)Nc1ccc(Cl)cc1 | 3% | -29% | · | -28% | 15µM* | 21µM*
O=C(NCc1ccncc1)C(=O)Nc1nccs1 | 4% | -6% | -2 | 2% | 20% | 16%
CC(=O)Nc1ccc(SCC(c2ccccc2)N2CCN(C)CCC2=O)cc1 (centres undefined) | 6% | 5% | · | -3% | · | ·
COC(=O)c1c(C)[nH]c(C(=O)CN(C)CC(=O)Nc2cccc(F)c2)c1C | 5% | -7% | -15 | -18% | -24% | 15µM*
Oc1ccc(/C=N/n2c(COc3ccccc3)n[nH]c2=S)c(O)c1 | · | 1% | 9 | 1% | -18% | 13%
CC1CCCC(C)N1C(=O)Cn1cc(C#N)c2ccccc21 (centres undefined) | 1% | -12% | 34 | -5% | -5% | -19%
c1ccc(C2=Nc3c(ccc4ccccc34)C(c3ccncc3)=NN2)cc1 | 6% | 33% | -2 | ? | 8.2µM* | 21µM*
C=Cc1ccc(Cn2c(C(=O)O)c(CNC3CCCCC3)c3ccc(OC)cc32)cc1 | 8% | -11% | · | -14% | 21µM* | 21µM*
N#C/C(=C\c1cccc(O)c1)C(=O)N1CCCCC1 | · | -15% | -73* | 13% | 15% | ?
O=C1c2ccccc2C(=O)C1c1ccnc2ccccc12 | -10% | -2% | 9 | 15% | 5.8µM* | 13µM*
COc1ccc(Br)cc1/C=N/NS(=O)(=O)c1ccccc1 | · | -15% | 75 | ? | 18µM* | 7.3µM*
O=C(Nc1cccc(-c2cccc(F)c2)c1)C1CCN(Cc2ccco2)CC1 | 4% | -60% | -18 | ? | ? | ?
C=CCOc1ccc(/C=C(\C#N)C(=O)Nc2ccccn2)cc1 | 0% | -14% | 8 | -14% | -3% | -11%
Cc1cccc(CNC(=O)c2sc(=O)n(Cc3c(C)cccc3C)c2C)c1 | · | -6% | -17 | ? | ? | 23µM*
CCOC(=O)c1c(-c2ccccc2)nc2ccc(C)cn12 | 3% | -7% | 11 | -6% | ? | 16µM*
O=C(COc1ccc(Br)cc1)c1ccc2c(c1)CCCC2 | · | -5% | -27 | 26% | ? | 23µM*
O=C(Nc1nc(-c2ccc3c(c2)OCCO3)cs1)c1ccc(S(=O)(=O)N2CCCCC2)cc1 | 3% | -58% | -79* | ? | ? | ?
Cc1ccc(CN2C(=O)CCC2(C)c2nnnn2-c2c(C)cccc2C)cc1 (centres undefined) | · | · | 15 | · | 18µM* | 16µM*
SMILES | TDP1 block | HepG2 tox | IL1B secr inh | TGFb SMAD3 inh | TDP1 cell CPT | DT40 TDP1 no CPT
COc1ccc(F)cc1S(=O)(=O)n1nc(C)cc1C | · | -10% | -1 | 1% | -17% | -5%
CCC1(c2ccccc2)NC(=O)N(CC(=O)NC2CCCCCC2)C1=O (centres undefined) | 0% | 1% | 17 | -9% | 4% | 8%
CN(C)c1ccc(C(=O)OCc2ccccc2)cc1 | 4% | -34% | -12 | -9% | 3% | -12%
O=C(NCc1ccncc1)c1nc(-c2ccc(C(F)(F)F)cc2)no1 | -1% | -2% | ? | -24% | 15µM* | 8.2µM*
NC(Cc1ccc(Cl)cc1)c1csc(Nc2cc(Oc3ccccc3)ncn2)n1 (centres undefined) | · | -114% | -69* | ? | -106% | ?
Cc1ccc(OCCOCCNC(C)C)c(Br)c1 | 1% | -48% | -58* | 4% | -27% | -23%
Brc1cc(Br)c[n+](CCc2ccccc2)c1 | · | 6% | · | 2% | 11µM* | 14µM*
O=C(CCN1C(=O)/C(=C/c2ccccc2Cl)SC1=S)N1CCCC1 | 15% | -15% | -64* | 4% | 9.2µM* | 6.5µM*
CC1(C)CC2CC(C)(CN2C(=O)COC(=O)c2ccc(NC(=O)CC#N)cc2)C1 (centres undefined) | 0% | -15% | -3 | 19% | ? | ?
CC1CN(CC(=O)NCCc2ccncc2)Cc2ccccc2O1 (centres undefined) | · | · | · | · | 6%[9.04 µM] | -11%
COc1ccc(N2CCN(c3oc(/C=C/c4ccccc4OC)nc3C#N)CC2)cc1 | 5% | -1% | · | · | ? | ?
CN(C)CCCN(Cc1cc2cc3c(cc2[nH]c1=O)OCO3)C(=S)NCc1ccco1 | 6% | -2% | ? | 6% | 9% | -27%
CC(=O)c1ccc(N2C(=O)N(Cc3cccc(C(F)(F)F)c3)c3ccccc3S2(=O)=O)cc1 | 0% | -9% | · | ? | 16µM* | 15µM*
Cc1ccc(C(=O)Nc2cccc(-c3cnc4ccccc4n3)c2)cc1 | 2% | 1% | -11 | 20% | -7% | -22%
